# Measurements reported in PubChem BioAssay.
# “And” between values parts separate entries of the source, which are not always exact repeats. Equal values may be shown once. More than one record can exist for a structure, and the calls need not agree. The source made the active and inactive calls.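 The calls were made as follows, unless noted: active = inhibition at or above 50% relative to wild type and mutant plate controls; inactive = inhibition below 50%.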
# Test: inhibitors of Chlamydomonas gravitaxis, primary screen, whole organism, Chlamydomonas reinhardtii, WT vs cilia-less mutant, absorbance, 96-well (AID 463189);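 also: 0% = wild type cc124 cells in DMSO and 100% = ciliumless bld1 mutant cells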
# Conditions: OD600 absorbance, 2 days, at 10 µM, stronger effect = higher value
row,Compound,inhibition
1,CN1CCN(C2=Nc3cc(Cl)ccc3Nc3ccccc32)CC1,-2.62% (inactive) and 13.2% (inactive)
2,CCN(CC)CCNC(=O)c1ccc(N)cc1,3.94% (inactive) and 1.02% (inactive)
3,CCOC(=O)C(OC(=O)c1sc(=S)n(C)c1C)C(C)=O (configuration not stated),63.7% (active)
4,COc1ccc(Cn2ccnc2)cc1Br,109% (active)
5,CC1(C)CC(=O)C=C(N=CC2=C(O)CC(C)(C)CC2=O)C1,8.63% (inactive)
6,CC1(C)CC(=O)C(C=N)=C(O)C1,3.24% (inactive)
7,COc1cc(C(=O)Nc2ccccn2)cc(OC)c1OC,6.27% (inactive)
8,CN(C)CCCN1c2ccccc2CCc2ccccc21,-3.09% (inactive) and 37.3% (inactive)
9,CC1(C)S[C@@H]2[C@H](NC(=O)[C@H](N)c3ccccc3)C(=O)N2[C@H]1C(=O)O,-0.692% (inactive)
10,CCOC(=O)C(Oc1ccc(=O)[nH]n1)C(C)=O (configuration not stated),-3.15% (inactive)
11,Fc1ccc(C(c2ccc(F)cc2)N2CCN(C/C=C/c3ccccc3)CC2)cc1,-8.15% (inactive) and 80.3% (active)
12,O=P(Cc1nnco1)(c1ccccc1)c1ccccc1,-3.84% (inactive)
13,COc1ccc(OCC(=O)OCCN(C)C)cc1,6.76% (inactive)
14,C=CCNc1nc(C2(C)CC3(CC(C)(C)OC3=O)C(=O)O2)cs1 (configuration not stated),6.21% (inactive)
15,CCCCCOc1ccc(Cl)cc1CN1CCOCC1,126% (active)
16,COC(=O)C1C(=O)NCC1c1ccccc1 (configuration not stated),31.4% (inactive)
17,CC(=O)Oc1oc(-c2ccccc2)nc1/C=N/c1ccccn1,-3.91% (inactive)
18,NC(N)=Nc1nc(CSCC/C(N)=N/S(N)(=O)=O)cs1,2.23% (inactive) and -8.71% (inactive)
19,CC1(C)CC(=O)C=C(NCCO)C1,40.3% (inactive)
20,COc1ccc(-c2coc3cc(O)cc(O)c3c2=O)cc1,-12.4% (inactive)

row,Compound,inhibition
1,O=C(NCCO)C1(c2ccccc2)CCCC1,-4.89% (inactive)
2,COc1cc2nc(N3CCN(C(=O)C4CCCO4)CC3)nc(N)c2cc1OC (configuration not stated),3.5% (inactive) and -0.975% (inactive)
3,Nc1nc2c(ncn2COCCO)c(=O)[nH]1,-9.79% (inactive) and -10% (inactive)
4,Cc1cc(N/C=C/C(=O)c2cccc3ccccc23)no1,-11.1% (inactive)
5,Cc1nnc(NS(=O)(=O)c2ccc(N)cc2)s1,-0.666% (inactive)
6,Cc1nc2sc(C)c(C)c2c(=O)o1,6.15% (inactive)
7,CC(=O)O[C@@]12CO[C@@H]1C[C@H](O)[C@@]1(C)C(=O)[C@H](O)C3=C(C)[C@@H](OC(=O)[C@H](O)[C@@H](NC(=O)OC(C)(C)C)c4ccccc4)C[C@](O)([C@@H](OC(=O)c4ccccc4)[C@H]21)C3(C)C,22.5% (inactive)
8,CC[C@H]1CN2CCc3cc(OC)c(OC)cc3[C@@H]2C[C@@H]1C[C@H]1NCCc2cc(OC)c(OC)cc21,69.7% (active) and 130% (active)
9,CC1=NS(=O)(=O)c2cc(Cl)ccc2N1,-5.98% (inactive) and 10.3% (inactive)
10,O=C(NCC1CCCCN1)c1cc(OCC(F)(F)F)ccc1OCC(F)(F)F (configuration not stated),-10.1% (inactive) and -10.2% (inactive)
11,CC[C@]1(O)C[C@@H]2CN(CCc3c([nH]c4ccccc34)[C@@](C(=O)OC)(c3cc4c(cc3OC)N(C)[C@H]3[C@@](O)(C(=O)OC)[C@H](OC(C)=O)[C@]5(CC)C=CCN6CC[C@]43[C@@H]65)C2)C1,-7.31% (inactive)
12,O=C(CCN1CCc2ccccc21)c1ccc2c(c1)OCCO2,3.69% (inactive)
13,O=C(c1ccc(N2C(=O)C3CC=C(Cl)CC3C2=O)cc1)N1CCCCC1 (configuration not stated),-0.983% (inactive)
14,COc1ccc([C@@H]2Sc3ccccc3N(CCN(C)C)C(=O)[C@@H]2OC(C)=O)cc1,4.06% (inactive) and -15.6% (inactive)
15,COc1ccc[nH]c1=O,14.4% (inactive)
16,O=C(CCCN1CCC(O)(c2ccc(Cl)cc2)CC1)c1ccc(F)cc1,-2.31% (inactive) and 3.84% (inactive)
17,CCn1cc(/C=N/O)c(C)n1,17.2% (inactive)
18,C1CNCCNCCCNCCNC1,-15.9% (inactive)
19,CC(C)(C#N)C(C)(C)c1nn[nH]n1,20% (inactive)
20,O=C(O)c1ccc(COCC(F)(F)C(F)F)o1,25% (inactive)

# Test: inhibitors of Sendai virus-induced IRF3 signaling, primary screen, TLR/RLR signaling modifier project, cell-based, Sendai virus stimulus, luciferase, 10K MLSCN set (AID 602276;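 active = inhibition at or above 50% at 10 µM; inactive = inhibition below 50%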;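 also: firefly luciferase from ISG56 promoter only with Renilla not read in this screen; 0% = Sendai virus plus DMSO and 100% = medium plus DMSO without virus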)
# Conditions: HEK293 RL24 IRF3 luciferase reporter, at 10 µM, stronger effect = higher value
row,Compound,inhibition
1,CN1CCN(C2=Nc3cc(Cl)ccc3Nc3ccccc32)CC1,2.76% (inactive)
2,CCN(CC)CCNC(=O)c1ccc(N)cc1,-2.32% (inactive)
3,CN(C)CCCN1c2ccccc2CCc2ccccc21,-11.2% (inactive)
4,CC1(C)S[C@@H]2[C@H](NC(=O)[C@H](N)c3ccccc3)C(=O)N2[C@H]1C(=O)O,7.78% (inactive)
5,Fc1ccc(C(c2ccc(F)cc2)N2CCN(C/C=C/c3ccccc3)CC2)cc1,10.5% (inactive)
6,NC(N)=Nc1nc(CSCC/C(N)=N/S(N)(=O)=O)cs1,13.5% (inactive)
7,COc1ccc(-c2coc3cc(O)cc(O)c3c2=O)cc1,-90.2% (inactive)
8,COc1cc2nc(N3CCN(C(=O)C4CCCO4)CC3)nc(N)c2cc1OC (configuration not stated),16.1% (inactive)
9,Nc1nc2c(ncn2COCCO)c(=O)[nH]1,-1.97% (inactive)
10,Cc1nnc(NS(=O)(=O)c2ccc(N)cc2)s1,-4.22% (inactive)
11,CC(=O)O[C@@]12CO[C@@H]1C[C@H](O)[C@@]1(C)C(=O)[C@H](O)C3=C(C)[C@@H](OC(=O)[C@H](O)[C@@H](NC(=O)OC(C)(C)C)c4ccccc4)C[C@](O)([C@@H](OC(=O)c4ccccc4)[C@H]21)C3(C)C,37.7% (inactive)
12,CC[C@H]1CN2CCc3cc(OC)c(OC)cc3[C@@H]2C[C@@H]1C[C@H]1NCCc2cc(OC)c(OC)cc21,-28.7% (inactive)
13,CC1=NS(=O)(=O)c2cc(Cl)ccc2N1,15.7% (inactive)
14,O=C(NCC1CCCCN1)c1cc(OCC(F)(F)F)ccc1OCC(F)(F)F (configuration not stated),-8.5% (inactive)
15,CC[C@]1(O)C[C@@H]2CN(CCc3c([nH]c4ccccc34)[C@@](C(=O)OC)(c3cc4c(cc3OC)N(C)[C@H]3[C@@](O)(C(=O)OC)[C@H](OC(C)=O)[C@]5(CC)C=CCN6CC[C@]43[C@@H]65)C2)C1,23.8% (inactive)
16,COc1ccc([C@@H]2Sc3ccccc3N(CCN(C)C)C(=O)[C@@H]2OC(C)=O)cc1,16.3% (inactive)
17,O=C(CCCN1CCC(O)(c2ccc(Cl)cc2)CC1)c1ccc(F)cc1,-13% (inactive)
